Source: PubChem (several laboratories)
Most compounds without a hit are left out; they make up all but 4% or so of the library.
TWEAK-Fn14 inh: TWEAK-Fn14 signaling inhibition. TWEAK-stimulated Fn14 reporter cells, luciferase luminescence, 8 h. inhibition, % at 10 µM. hit rate 2% among 360,000; in the data active = inhibition above about 50%
Peg3 prom inh: Peg3 promoter activity inhibition. HeLa PEG-Prom luciferase reporter, luminescence, overnight. inhibition, % at 20 µM. hit rate 1.7% among 360,000. AID 588405;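 active = inhibition of at least 50% at 20 µM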
MITF TRPM1 inh: MITF TRPM1 promoter inhibition in SK-MEL-5 cells; SK-MEL-5 TRPM1 promoter luciferase, 24 h; inhibition, % at 12.5 µM; hit rate 0.83% among 330,000;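 active = mean inhibition across replicates of 60% or more, whatever share of single replicates reaches that level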
LMP1 NFkB inh: Epstein-Barr LMP1 NF-kappaB reporter inhibition. LMP1-induced NF-kappaB luciferase reporter cells, luminescence. inhibition, % at 12.5 µM. hit rate 0.69% among 350,000. AID 504558; in the data active = inhibition above about 41%
HIF-2a block: blocks HIF-2a reporter activity. 786-0 RCC cells HIF-2a reporter, luciferase luminescence, overnight. inhibition, % at 18.8 µM. hit rate 0.72% among 360,000. AID 624352;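 active = inhibition of the luminescence signal of 40% or more relative to plate controls, in a single-dose primary screen at 18.75 µM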
TROY NFkB inh: blocks TROY-dependent signaling in reporter cells | Q293 LMP1-TROYcd NF-kB luciferase reporter, 4 h | inhibition, % at 10 µM | hit rate 0.98% among 360,000;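 active = compounds whose plate-normalised and pattern-corrected inhibition of the luciferase reporter signal at the single screening dose is 50% or more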
A number is an active result; n = inactive; x = no result shown.

SMILES	TWEAK-Fn14 inh	Peg3 prom inh	MITF TRPM1 inh	LMP1 NFkB inh	HIF-2a block	TROY NFkB inh
COC(=O)c1cc(=O)nc(NN=C2c3ccccc3-c3ccccc32)s1	61	n	x	x	n	n
CCOC(=O)c1ccc(-n2c(CN3CCC(O)CC3)nc3ccc([N+](=O)[O-])cc3c2=O)cc1	n	n	n	n	n	53.1
CC(=O)Nc1ccc(C(=O)N2CCCCC2c2cc(C(=O)NC(C)C)no2)cc1 (stereo not given)	n	n	x	x	n	n
CN(CC(=O)Nc1ccc(N2CCOCC2)cc1)Cc1c(O)ccc2ccccc12	n	n	n	n	n	50
Cc1ccc(C(=O)OCC(=O)N2CCC(C)CC2)cc1S(=O)(=O)N1CCOCC1	n	n	x	n	n	n
O=C(Nc1cccc(-c2csc(Nc3ccccc3)n2)c1)c1cc([N+](=O)[O-])cc(C(F)(F)F)c1	n	n	n	n	n	n
C/C(=N\NC(=O)c1n[nH]c2c1CCC2)c1ccco1	59	n	n	n	n	n
COc1ccc(-c2csc(NC3OC(=O)c4c3ccc(OC)c4OC)n2)cc1OC (stereo not given)	67	60	n	n	n	n
O=C(c1ccccc1Cl)N1N=C(c2ccc(Br)cc2)CC1c1nc2ccccc2[nH]1 (stereo not given)	n	n	n	n	n	61
CN1CCN(CCCNC(=O)c2ccc3c(c2)N(Cc2ccc(F)cc2)CCS3)CC1	n	n	n	67	n	n
CC(C)C[C@H]1CN([C@@H](Cc2ccc(O)cc2)CN2CCC[C@@H]2CN2C(=S)NC[C@@H]2Cc2ccccc2)C(=S)N1CC1CCCCCC1	n	n	x	x	n	n
COC(=O)c1cc(Br)ccc1NC(=O)CSCc1c(C)noc1C	n	n	n	n	n	n
COc1ccc(CC(=O)Nc2cccc3c2CCCC3)cc1	104	n	x	n	n	n
CCOC(=O)c1sc(NC(=O)c2cc(-c3ccccc3C)nc3ccccc23)c(C#N)c1C	63.2	n	n	n	n	68.5
CN1CCN(c2ccc(NC(=O)c3ccc(-c4ccc(Cl)cc4)o3)cc2)CC1	n	98	n	n	n	n
COc1ccc(S(=O)(=O)N2CCCCC2)cc1NC(=O)CN(C)C1CCCCC1	n	n	n	n	n	n
Cn1ccc2cc(-c3csc(N4CCC(C(N)=O)CC4)n3)ccc21	n	n	n	n	n	n
Cn1c(N=Nc2ccc(N3CCOCC3)cc2)[n+](C)c2ccccc21	n	n	n	n	n	70
COc1ccc(NC(=O)/C(C#N)=C\c2cc(C)n(-c3ccc(Oc4ccc([N+](=O)[O-])cn4)cc3)c2C)cc1	n	n	n	n	n	n
Cc1ccc(CCNc2ncnc(Cl)c2N)cc1	n	n	n	n	n	n
CC(NC(=O)/C(C#N)=C/c1ccc([N+](=O)[O-])o1)c1ccccc1 (stereo not given)	n	103.2	n	n	78.2	n
Cc1noc(C)c1C(=O)N(CC(=O)Nc1ccc(Cl)c(C(F)(F)F)c1)Cc1ccco1	n	n	n	n	n	n
CNC(=S)Nc1ccc2nc(C)c(C)nc2c1	n	n	n	50	n	n
COc1ccc(-n2ncc3c(N4CCN(c5cccc(C)c5C)CC4)ncnc32)cc1	n	68	x	n	n	n
CN1CCN(C(=O)CCCN2C(=O)/C(=C/c3cccc(Br)c3)SC2=S)CC1	n	n	n	n	n	n
SMILES	TWEAK-Fn14 inh	Peg3 prom inh	MITF TRPM1 inh	LMP1 NFkB inh	HIF-2a block	TROY NFkB inh
CN(Cc1cc(Cl)cc(Cl)c1)CC(C(=O)c1ccccc1)c1ccccc1 (stereo not given)	n	n	84	n	n	n
C(=Cc1c[nH]c2ccccc12)c1nccc2ccccc12	89.0	n	n	n	n	64.8
CN(Cc1ccccc1)C(=O)c1cccc(NC(=O)Cc2ccc(NC(=O)C3CCN(C(=O)CCc4ccccc4)CC3)cc2)c1	84.7	n	n	n	n	56.5
CCCCCCCCC1=NCCc2c1[nH]c1ccccc21	n	91	n	n	n	n
C=CCNc1nc(Nc2ccc(-c3nc4ccccc4o3)cc2)nc(N2CCOCC2)n1	53.5	n	n	n	n	58.2
CN(N=O)c1ccc(C=C2C=Cc3ccccc32)cc1	n	n	n	n	n	n
O=Nc1c(O)c2ccccc2c2ccccc12	97.8	96.5	97.3	n	n	n
Cc1nc2cc(-c3ccccc3)nn2c(N)c1-c1ccccc1	74	n	n	n	n	73
Fc1ccc(NC(=S)NCc2ccccc2)cc1	107	n	x	n	n	n
CCc1nc2c(OCC(=O)C(C)(C)C)cccn2c1N(C)C(=O)C(C)C	n	n	x	x	n	n
O=C(Cc1ccc(F)cc1)N1CCOCC1	n	n	n	n	n	n
O=[N+]([O-])c1ccccc1N/N=C\c1ccccc1Cl	n	n	n	n	n	n
COc1ccc(NC(=S)NNc2ccc(C(=O)O)cc2)cc1	58.3	n	n	n	n	n
CCOC(=O)c1ccc(Oc2nc(SC)nc(N(C)C)n2)cc1	73	n	n	n	n	x
CCOc1ccc(NC(=O)CN(C)C(=O)c2cc3c(s2)CCC3)cc1OCC	n	n	x	n	n	n
Cc1cccc2cc(C#N)c(N3CCOCC3)nc12	54	n	n	n	n	n
CCCCn1c(N)c(N(CCOC)C(=O)CN(C)CC(=O)Nc2ccc(Cl)c(Cl)c2)c(=O)[nH]c1=O	n	n	n	n	n	n
COc1ccc(C(=O)Nc2ccccc2C(N)=O)cc1	n	n	n	n	n	n
COc1ccc(C(=O)Nc2ccc3ccccc3c2)cc1	72.0	n	n	n	n	n
Cc1cccc2c1c1ccc3c(c1n2C)C(=O)C=CC3=O	n	93	94	n	n	n
N#C/C(=C\c1ccccc1C(F)(F)F)C(=O)Nc1ccccc1	n	n	n	n	n	n
Cc1ccc(NC(=O)C(C)Sc2nnc3n2CCCCC3)cc1S(=O)(=O)N1CCOCC1 (stereo not given)	n	n	x	n	n	n
CCOc1ccc2c(c1)C(C)=CC(C)(C)N2S(=O)(=O)c1ccc(C)cc1	n	n	75	n	n	n
c1ccc2c(c1)oc1c(Nc3ccc4c(c3)OCCO4)ncnc12	67	n	n	n	n	n
O=C(CCc1ccccc1)NC(NC(=S)Nc1cccc(Cl)c1)C(Cl)(Cl)Cl (stereo not given)	n	n	n	n	n	n
CCN(C)C1CN(Cc2cn(Cc3ccc(F)cc3)nn2)S(=O)(=O)C1 (stereo not given)	n	x	x	x	n	n
O=C1C(=NO)CCc2ccccc21	n	n	n	n	n	n
CC1(c2nnnn2-c2ccc3c(c2)OCCO3)CCC(=O)N1CCc1ccccc1F (stereo not given)	68	x	x	x	n	n
